Sampled rows, rich in hits. Any-hit rate of the full collection: about 4.6%.
PfHsp90 yeast 2 = growth inhibition of PfHsp90-expressing yeast, primary screen, antimalarial PfHsp90 inhibitor project, S. cerevisiae, BacTiter-Glo luminescence, single point, set 2; BacTiter-Glo ATP, 48 h; yeast lacking PDR1 and PDR3 efflux regulators; inhibition, % at 9.4 µM; 310,000 compounds, 0.32% hits;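 active = every replicate shows inhibition above about 80%, whatever the replicate mean, limit read from the data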;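 also: 0% = DMSO neutral controls and 100% = 20 µM radicicol positive controls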
tim23-1 inh = growth inhibitors of tim23-1 mutant yeast, primary screen, luminescence, uHTS; S. cerevisiae tim23-1 growth, BacTiter-Glo luminescence, 24 h; inhibition, % at 20 µM; 330,000 compounds, 1.3% hits; AID 463212, 2010;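 active = growth inhibition of the mutant yeast at or above 50%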;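 also: temperature-sensitive mutant grown at 25 °C; plate controls were DMSO-treated mutant yeast for no effect and medium wells lacking yeast for full effect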
SKKanGAS inh = S. pyogenes SKKanGAS growth inhibitors in kanamycin, primary screen, streptokinase expression inhibitor project, SKKanGAS strain, BacTiter-Glo luminescence; 6 h; inhibition, % at 7.5 µM; 300,000 compounds, 1.3% hits; AID 1662, 2009;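 active = mean replicate score, as percent of positive control median, at least 50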;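 also: strain carries kanamycin resistance gene driven by streptokinase promoter and grows in 40 µg/ml kanamycin; loss of luminescence reflects streptokinase promoter inhibition or plain growth inhibition; 0% = median of DMSO wells and 100% = positive control at its reference dose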
tim10-1 inh = growth inhibitors of tim10-1 mutant yeast, primary screen, luminescence, uHTS. AID 463190, 2010. S. cerevisiae tim10-1 ts strain growth, BacTiter-Glo, 24 h. 330,000 compounds, 2.2% hits. inhibition, % at 20 µM;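 active = inhibition of at least 40%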;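 also: mutant grown at 25 °C; 0% = DMSO wells with yeast and 100% = wells holding no yeast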
TIM10 inh = growth inhibitors of isogenic TIM10 control yeast, primary screen, counter-screen for tim10-1 yeast inhibitor project, luminescence, uHTS. S. cerevisiae TIM10 strain growth, BacTiter-Glo luminescence, 24 h. 330,000 compounds, 1.4% hits. inhibition, % at 10 µM;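 active = inhibition of 40% or more at the single tested concentration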;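 also: wild-type TIM10 isogenic control strain grown at permissive 25 °C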
NLRP3 yeast inh = NALP3 inflammasome inhibitors in reconstituted yeast, primary screen, luminescence, uHTS | AID 2825, 2010 | Yeast reconstituted NLRP3/ASC/caspase-1, beta-gal luminescence, 24 h | 330,000 compounds, 0.39% hits | inhibition, % at 10 µM;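 active = inhibition of 50% or more; inactive = inhibition below 50%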;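 also: plate controls were induced DMSO wells for no effect and uninduced yeast grown without galactose for full effect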
tim10-1 confirm = growth inhibitors of tim10-1 mutant yeast, confirmation, single concentration, luminescence, S. cerevisiae | shares compounds with tim10-1 inh | S. cerevisiae tim10-1 ts strain growth, BacTiter-Glo, 24 h | inhibition, % at 20 µM | 7,400 compounds, 56% hits;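 active = inhibition of yeast growth at or above a set limit in either of two repeat tests at 20 µM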;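 also: tim10-1 mutant grown at permissive 25 °C to find synthetic lethal compounds; 0% = DMSO yeast wells and 100% = medium wells without yeast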
* marks the source's active call; other numbers are inactive results; . = no result given.

SMILES	PfHsp90 yeast 2	tim23-1 inh	SKKanGAS inh	tim10-1 inh	TIM10 inh	NLRP3 yeast inh	tim10-1 confirm
CN(C)c1cc(N/N=C/c2ccc(Cl)cc2)nc(N(C)C)n1	18.2	.	-20.9	.	.	.	.
COc1ccc(-c2cn3c(C)c(C(=O)N4CCc5ccccc5C4)sc3n2)cc1	-61.2	42.9	39.3	42.7*	25.3	27.8	37.5*
Cc1cc(C)n2nc(CC#N)c(C#N)c2n1	3.8	8.7	-5.8	0.4	5.7	21.8	.
CC(=O)N1CCN(C(=S)c2ccc(N(C)C)cc2)CC1	6.5	8.6	-0.5	16.8	10.5	1.4	.
C/C(=N\Nc1cc(C)nc(-c2ccccc2O)n1)c1ccccc1	-37.6	5.1	22.5	21.7	18.0	13.1	.
O=C(O)c1ccc2c(c1)N(Cc1ccccc1)C(=O)c1ccccc1S2	-21.6	18.1	10.0	1.8	3.1	6.3	.
COc1ccccc1C(=O)Nc1ccccc1SC(=O)c1ccccc1OC	-39.6	42.1	22.4	42.5*	39.0	29.6	36.9*
Fc1ccccc1/C=C1\CCCC2=C1NC(=S)NC2c1ccccc1F (configuration not stated)	3.7	39.3	0.6	41.2*	36.7	33.5	15.3
O=C(NN1CCN(Cc2ccccc2)CC1)c1ccc(Cl)cc1	7.7	-3.0	2.2	-8.8	-4.5	13.1	.
Cc1cccc2nc(CSc3nc4ccccc4o3)cn12	28.1	37.0	1.9	29.2	17.4	38.2	.
O=C(Nc1cccc(N2C(=O)C=CC2=O)c1)c1cccs1	-123.3	-5.3	5.9	62.8*	8.5	-12.8	56.6*
O=c1c2ccccc2sn1-c1ccc(S(=O)(=O)N2CCCCC2)cc1	-10.8	1.0	-3.0	19.5	22.3	17.7	.
CC(=O)Oc1ccc(/C=C2/Oc3ccccc3C2=O)cc1	-12.9	39.6	18.3	44.4*	25.9	4.8	8.5
Cc1ccc(-c2csc(N3CCN(CCCn4c(-c5ccncc5)nc5ccccc54)CC3)n2)cc1	-9.4	-13.8	32.0	40.5*	-1.3	-1.6	18.9
Cc1ccc(NC(=O)COC(=O)CC2CCCC2)cc1Cl	.	30.9	0.0	8.2	26.2	0.9	.
Cc1cc(N(CCO)CCO)ccc1N=Nc1cc(F)ccc1F	.	44.9	0.8	41.3*	16.5	28.2	37.5*
O=CN1CCN(C(C(=O)NC2CCCCC2)c2ccc(Cl)cc2)CC1 (configuration not stated)	1.5	13.4	-5.8	-1.5	-10.9	16.2	.
Cc1ccc(C)c(N2CCN(C(=O)c3ccc(CS(=O)Cc4cccc(Cl)c4)o3)CC2)c1 (configuration not stated)	-1.6	12.9	-0.6	42.3*	0.4	15.2	-11.4
CCCn1c(=O)[nH]c(=O)c2c1nc(-c1ccc(OC)c(Br)c1)n2CCOC	-1.5	10.8	-2.6	15.0	21.8	5.7	.
CCOc1ccccc1C(=O)Nc1cc(OC)ccc1OC	-3.4	42.1	-6.5	43.1*	39.5	29.3	37.2*
COc1cc(/C=N/NC(=O)c2ccc(F)cc2)ccc1OC(=O)c1ccco1	-9.6	8.7	-4.7	1.5	16.7	4.5	.
CC1=CC(C)(C)Nc2ccc(OC(=O)CCN3C(=O)c4ccccc4C3=O)cc21	8.0	37.4	-4.3	40.4*	37.7	14.0	32.0*
CCCNc1nc(Cl)nc(NC(C)(C)C)n1	8.6	9.2	-8.3	18.5	12.6	7.9	.
CN(C)c1ccc(Nc2cc(Cl)ncn2)cc1	8.3	-3.1	2.5	-8.3	-3.5	17.9	.
CC(OC(=O)c1ccc([N+](=O)[O-])s1)C(=O)NC1CCCCC1C (configuration not stated)	.	19.3	.	46.8*	39.5	9.1	38.9*
SMILES	PfHsp90 yeast 2	tim23-1 inh	SKKanGAS inh	tim10-1 inh	TIM10 inh	NLRP3 yeast inh	tim10-1 confirm
Cc1c(Cl)cccc1NC(=S)N1CCc2ccccc2C1	15.0	29.6	12.4	51.2*	38.2	-6.6	25.3
COc1cc2c(cc1NC(=S)Nc1cccc(C(F)(F)F)c1)oc1ccccc12	.	39.8	0.5	40.3*	35.5	14.8	22.6
O=C(Cc1ccc(Cl)cc1)Nc1cccc(C(=O)Nc2ccccc2C(=O)O)c1	2.8	8.5	29.4	-1.0	9.7	10.0	.
Cc1cc2c(n1-c1ccc(Br)cc1)CC(C)(C)CC2=O	.	40.4	-1.2	49.4*	26.2	0.6	32.9*
COC(=O)N/N=C/c1ccc([N+](=O)[O-])o1	-10.1	22.3	4.3	20.0	6.4	-2.4	.
COc1ccc(/C=C(\NC(=O)c2ccccc2)C(=O)N2CCCCC2)cc1OC	-3.5	-11.3	-4.8	-9.4	-3.4	0.3	.
CCCc1cc(-c2n[nH]c(=S)n2-c2cccc(C)c2)cs1	-29.5	48.5	-7.4	46.0*	27.9	18.3	39.2*
O=C(c1ccc(CS(=O)Cc2ccc(Cl)cc2)o1)N1CCN(c2cccc(Cl)c2)CC1 (configuration not stated)	-19.7	9.9	19.9	40.1*	17.3	20.9	-0.3
COc1ccc2c(c1)C(=O)N1[C@H]3c4cc(OC)ccc4OC[C@@H]3[C@H](c3ccccc3)[C@]1(C)C(=O)N2	-36.4	6.5	.	25.1	-4.5	12.3	.
N#C/C(=C\c1cccc([N+](=O)[O-])c1)C(=O)Nc1cccnc1	.	28.4	-1.8	25.8	1.2	-3.8	.
Cc1ccc(-c2ccc(=O)n(CC(=O)N3CCN(c4cc(Cl)ccc4C)CC3)n2)cc1	.	37.4	25.5	43.3*	13.2	4.5	27.9
COc1ccccc1/C=C1\SC(=S)N(CCC(=O)N2CCCCC2CCO)C1=O (configuration not stated)	2.5	34.0	3.3	41.8*	16.0	12.0	8.6
Cc1nc(NS(=O)(=O)c2cccs2)c2c3c(sc2n1)CCC3	.	43.4	4.7	43.8*	26.3	8.0	29.1*
Cc1c(O)ccc2c3c(c(=O)oc12)CCC(C)C3 (configuration not stated)	0.4	19.2	5.7	21.7	1.6	20.9	.
N#Cc1nc(-c2ccccc2Cl)oc1NCc1ccco1	-60.2	42.1	3.1	40.3*	-4.1	8.5	29.1
CCC(=O)Nc1nnc(S(=O)(=O)N(C)c2ccccc2)s1	-6.8	17.8	-4.5	21.4	5.1	21.8	.

Screening results deposited in PubChem by several laboratories.
